PPARg SRC-2 ag – agonists of SRC-2 recruitment by human PPARgamma | P37231 | PPARgamma LBD-SRC-2 recruitment, biochemical | activation, % at 8 µM | actives 0.34% (n = 200,000); in the data active = activation above about 22%;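 also: 0% = vehicle and 100% = reference agonist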
Target sequence (P37231 whole entry, looked up, the tested form may be a part): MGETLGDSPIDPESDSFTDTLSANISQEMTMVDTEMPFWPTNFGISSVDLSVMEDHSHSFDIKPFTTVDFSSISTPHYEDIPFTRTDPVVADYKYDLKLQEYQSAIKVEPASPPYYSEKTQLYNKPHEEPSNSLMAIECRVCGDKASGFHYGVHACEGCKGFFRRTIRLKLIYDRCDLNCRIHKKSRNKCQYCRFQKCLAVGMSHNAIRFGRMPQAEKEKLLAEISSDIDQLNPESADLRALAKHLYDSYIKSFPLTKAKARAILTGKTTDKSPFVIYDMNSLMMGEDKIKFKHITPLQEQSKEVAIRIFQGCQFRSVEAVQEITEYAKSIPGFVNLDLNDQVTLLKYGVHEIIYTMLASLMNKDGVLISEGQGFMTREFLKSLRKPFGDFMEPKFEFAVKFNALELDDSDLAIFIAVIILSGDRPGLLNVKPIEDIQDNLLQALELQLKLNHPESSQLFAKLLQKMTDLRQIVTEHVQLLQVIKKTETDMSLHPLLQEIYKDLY
PPARg SRC3 recr – promotes SRC-3 coactivator recruitment by human PPARgamma; P37231; biochemical PPARgamma/SRC-3 coactivator recruitment assay; activation, % at 8 µM; actives 0.26% (n = 200,000); in the data active = activation above about 23%;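 also: 0% = DMSO and 100% = reference agonist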
SRC3 TRFRET art – TR-FRET artefact, counter-screen to PPARgamma/SRC-3 agonist assay | PPARgamma/SRC-3 format; hits give high values | TR-FRET ratio at 8 µM | actives 0.39% (n = 99,000)
SRC1 TRFRET art – TR-FRET artefact, counter-screen to PPARgamma/SRC-1 agonist assay; AID 1051; actives 0.34% (n = 99,000); TR-FRET ratio at 8 µM; TR-FRET detection artefact counter-screen, emission ratio; hits give high values; in the data active = TR-FRET ratio above about 2300
SRC2 TRFRET art – counter-screen for PPARgamma SRC-2 recruitment agonists: TR-FRET artefact; hits give high values; TR-FRET ratio at 8 µM; actives 0.4% (n = 200,000); AID 1049
PPARg SRC1 recr – promotes SRC-1 coactivator recruitment by human PPARgamma. P37231. PPARgamma-SRC-1 coactivator recruitment biochemical assay. activation, % at 8 µM. actives 0.41% (n = 200,000). AID 631; in the data active = activation above about 19%;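 also: 0% = DMSO and 100% = reference agonist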
* = called active by the depositor; . = no result shown. An excerpt weighted towards active compounds, which were near 0.9% of everything screened. Rule as the data show it, unless noted: active = TR-FRET ratio above about 2000; inactive = the rest.

SMILES | PPARg SRC-2 ag | PPARg SRC3 recr | SRC3 TRFRET art | SRC1 TRFRET art | SRC2 TRFRET art | PPARg SRC1 recr
Cc1ccc(C2C(C#N)=C(N)SC(N)=C2C#N)cc1 | 4 | 10 | . | . | 1666 | 9
CCOc1ccccc1N1C(=O)CC(Sc2n[nH]c(-c3ccccc3)n2)C1=O (configuration not stated) | 3 | 3 | 1621 | 1649 | 1690 | -2
CCOc1ccc(C2C(C(=O)c3ccco3)=C(O)C(=O)N2CCCn2ccnc2)cc1 (configuration not stated) | 19 | 16 | . | . | 1743 | 8
CC(=O)N1CCN(c2ccc(NC(=O)/C=C/c3ccccc3)cc2)CC1 | 24* | 5 | 1652 | 2020 | 1649 | 9
CCCCC(CC)c1nnc(NC(=O)c2cccs2)s1 (configuration not stated) | 22* | 6 | 1670 | 1873 | 1818 | -2
COc1ccc(CC(=O)Nc2nc(-c3cc(OC)ccc3OC)cs2)cc1 | 2 | 4 | 1551 | 1968 | 1470 | 0
N#Cc1ccc(-c2ccccc2)nc1SCC(=O)c1cc2ccccc2oc1=O | 5 | 10 | . | . | 1700 | 64*
Cn1c(=O)c(Oc2cc(Cl)cc(Cl)c2)nc2ccccc21 | 4 | -4 | . | . | 1628 | 29*
CN1C(=O)/C(=C/c2cn(CC(=O)N3CCCCC3)c3ccccc23)c2ccccc21 | -4 | -3 | . | . | 1533 | 2
CCCCOc1[nH]c2nc(-c3ccco3)n(Cc3ccco3)c(=N)c2c1C#N | 4 | -1 | . | . | 1469 | 5
N#Cc1cccc(NC(=O)COC(=O)c2ccccc2Sc2ccccc2C#N)c1 | 3 | 2 | 2131* | 1775 | 1920 | -3
N#Cc1cc2ccccc2nc1SCc1cccnc1 | -1 | -1 | 1426 | 1739 | 1334 | 0
O=C1CCCN2N=C(SCC(=O)N3N=C(c4ccc(Br)cc4)CC3c3ccc(F)cc3)SC2=N1 (configuration not stated) | -2 | -3 | 2326* | 2131 | 2012* | -4
Oc1ccc(-c2nc3ccc4ccccc4c3c3c2CCC3)cc1O | -4 | 3 | 1469 | 1680 | 1382 | -1
Cc1nnc(SCc2ccccc2)n1N | 3 | -9 | 1541 | 2275 | 1367 | 22*
COc1ccc(NC(=O)/C=C/c2cc(Br)ccc2OC)cc1 | -3 | 0 | . | . | 1651 | 0
O=C1CC(c2ccccc2F)C2=C(COC2=O)N1 (configuration not stated) | 5 | -3 | 1767 | 1868 | 1908 | 3
COc1ccc(OCC(=O)NC(=S)Nc2ccc3c4c(cccc24)CC3)cc1 | 3 | 13 | 2132* | 2059 | 1730 | 8
COc1ccc(S(=O)(=O)NCc2ccc(F)cc2)cc1OC | -2 | 1 | 1356 | 1616 | 1436 | -5
CCOc1ccc(NC(=S)NC(C)C(c2ccccc2)N2CCN(C)CC2)cc1 (configuration not stated) | 3 | 2 | 1519 | 1662 | 1416 | 8
CC1(NC(=O)CC[N+](C)(C)CCO)CS(=O)(=O)CC1S(=O)(=O)[O-] (configuration not stated) | 1 | -5 | 1437 | 1785 | 1466 | -4
CCn1c(O)c(C=Nc2ccccc2)oc1=S | 8 | 5 | . | . | 1976* | 11
CC(=O)Nc1ccc(OCc2nnc(-c3ccc(Cl)cc3)o2)cc1 | -15 | 0 | 1552 | 1690 | 1766 | -9
CNC(=S)N1N=C(c2ccc(C)cc2)CC1c1ccc(Br)cc1 (configuration not stated) | 6 | 2 | . | . | 2002* | 4
Cc1ccc(OCC(=O)NNC(=O)CSc2ncnc3sc(C)c(C)c23)cc1 | -2 | -1 | 1392 | 1797 | 1470 | 1
SMILES | PPARg SRC-2 ag | PPARg SRC3 recr | SRC3 TRFRET art | SRC1 TRFRET art | SRC2 TRFRET art | PPARg SRC1 recr
Cc1nnc(NC(=O)c2nn(CC(C)C)c(=O)c3ccccc23)s1 | -5 | 0 | 1608 | 2336* | 1528 | 4
CCCCc1cc(=O)oc2cc(C)cc(O)c12 | 14 | 17 | . | . | 1941 | 7
Cc1ccc(C2=NC3(CCCCC3)NC2=S)cc1 | -2 | 0 | 1567 | 1722 | 1697 | -2
O=C1c2ccccc2C(=O)N1Cc1ccc2c(c1)OCO2 | -6 | -7 | . | . | 1414 | -6
CN1OC(c2ccccc2)=C(CO)C1c1ccccc1 (configuration not stated) | 2 | 0 | 1520 | 1764 | 1612 | 0
COc1ccccc1NC(=O)CSc1nc2nc(C)cc(C)c2c(=O)[nH]1 | 22* | 0 | . | . | 1689 | 9
CN(C)c1ccc(/C=C/c2ccncc2)cc1 | 3 | 10 | . | . | 1455 | -4
Cc1cc2ccccc2n1CCNC(=O)c1ccccc1 | 7 | 7 | . | . | 1939 | 3
COC(=O)c1ccc(CO/N=C/c2ccc(OC)cc2)o1 | 4 | -1 | 1354 | 1688 | 1539 | -2
C=CCOc1c(Cl)cc(CNc2ccc(C)c(Cl)c2)cc1OC | -8 | -10 | . | . | 1597 | 2
CC(=O)c1c(N2CCN(c3ccc(F)cc3)CC2)nc(=S)n(Cc2ccccc2)c1C | 2 | 4 | 2117* | 1739 | 1479 | 6
CC1CCc2c(sc3nc(SCC(=O)NCc4ccco4)nc(N)c23)C1 (configuration not stated) | 14 | 4 | . | . | 1582 | 21*
CC(C)(O)C#Cc1ccc(CN2CCN(C3CCCCC3)C(CCO)C2)cc1 (configuration not stated) | 1 | -2 | 1573 | 2568* | 1582 | 24*
Cc1ccc(-c2nn3cnnc3c3ccccc23)cc1C | 12 | 4 | 1652 | 1736 | 1438 | -2
COc1ccc2[nH]c3c(Cl)ncnc3c2c1 | 0 | 2 | 1712 | 1758 | 1577 | 1
CCNC(=S)N=Nc1c(O)[nH]c2ccc([N+](=O)[O-])cc12 | 11 | 0 | 1665 | 2171 | 1982* | 8
COc1ccc(N2CCN(c3ccc(Cl)nn3)CC2)cc1 | 2 | -2 | 1658 | 1674 | 1617 | -3
COc1cc(OC)nc(Oc2cc(/C=N/O)ccc2OC)n1 | 3 | 3 | 1640 | 2016 | 1636 | 2
O=C(CCSCc1ccccc1F)NCc1cccs1 | -3 | 0 | 1522 | 1774 | 1317 | -7
Cc1cc(C)nc(-n2nc(C)cc2NC(=O)CN2CCc3ccccc3C2)n1 | -2 | -4 | . | . | 1463 | -3
CCC(=O)N(Cc1ccco1)c1nc(C(=O)Nc2ccc(Cl)cc2)c(C)s1 | 19 | 3 | 1762 | 2016 | 1971* | 14
Cc1sc(-n2c(C)cc(/C=N/n3cnnc3)c2C)c(C#N)c1C | 6 | 29* | . | . | 1511 | 6
COc1ccc(CC(=O)OCC(=O)NCc2ccccc2Cl)cc1OC | 6 | -1 | 1615 | 1680 | 1560 | -4
CC(=O)Nc1ccc(Br)c2ccccc12 | 20 | 12 | 2311* | 2333* | 2043* | 18

Assay outcomes from PubChem.
